# The full data set covers some 8,800 targets. This sample favours those with a hit. About 0.5% of all pairs of compound and target were hits. Values without a mark were called inactive.
# Columns and labels:
# Assay in all cases: log2 fold change, soluble protein after heating vs DMSO (PISA); higher = thermal stabilisation; K562 lysate, 10 uM; active = over 0.2 and 3.5 SD of the protein, either way, in both replicates (recomputed)
# alvocidib = compound: CN1CC[C@H](c2c(O)cc(O)c3c(=O)cc(-c4ccccc4Cl)oc23)[C@H](O)C1 [alvocidib]
# Summary of the method: (§1)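 K562 pellets were dounce-homogenised in PBS pH 7.4 containing 1 mM MgCl2, and the crude extract, at 1 mg/mL protein, was exposed to 10 μM compound for 30 min. Aliquots were heated for 3 min across 48°C-58°C, pooled, brought to 0.5% NP-40 at 4°C and spun at 21,000xg for 90 min, with the supernatant taken as soluble protein. TMTpro 16plex LC-MS/MS with equalised channel sums quantified that protein. Values are log-two fold changes in thermal stability relative to solvent controls, taken from duplicates.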
# Tubastatin A = compound: CN1CCc2c(c3ccccc3n2Cc2ccc(C(=O)NO)cc2)C1 [Tubastatin A]
# Summary of the method: as §1
# [1] = compound: CNC(=O)C1=CC=CC=C1NC2=NC(=NC=C2Cl)NC3=C(C=C(C=C3)N4CCOCC4)OC
# Summary of the method: as §1
# defactinib = compound: CNC(=O)c1ccc(Nc2ncc(C(F)(F)F)c(NCc3nccnc3N(C)S(C)(=O)=O)n2)cc1 [defactinib]
# Summary of the method: as §1
# [2] = compound: CNc1nc(-c2ccc3c(N)n[nH]c3c2)cc(N2C[C@@H](C(=O)NC3CCCCC3)CC[C@H]2C)n1
# Summary of the method: as §1
# encorafenib = compound: COC(=O)N[C@@H](C)CNc1nccc(-c2cn(C(C)C)nc2-c2cc(Cl)cc(NS(C)(=O)=O)c2F)n1 [encorafenib]
# Summary of the method: as §1
# [3] = compound: COC(=O)[C@H](CCSC)NC(=O)C1=C(C=C(C=C1)NC[C@H](CS)N)C2=CC=CC=C2
# Summary of the method: as §1
# alisertib = compound: COc1cc(Nc2ncc3c(n2)-c2ccc(Cl)cc2C(c2c(F)cccc2OC)=NC3)ccc1C(=O)O [alisertib]
# Summary of the method: as §1
# [4] = compound: COc1cc2nc(-c3cc(F)ccc3O)nc(N[C@@H]3CNC[C@H]3C(C)(C)O)c2cc1OC
# Summary of the method: as §1
# gefitinib = compound: COc1cc2ncnc(Nc3ccc(F)c(Cl)c3)c2cc1OCCCN1CCOCC1 [gefitinib]
# Summary of the method: as §1
# lapatinib = compound: CS(=O)(=O)CCNCc1ccc(-c2ccc3ncnc(Nc4ccc(OCc5cccc(F)c5)c(Cl)c4)c3c2)o1 [lapatinib]
# Summary of the method: as §1
# pictilisib = compound: CS(=O)(=O)N1CCN(Cc2cc3nc(-c4cccc5[nH]ncc45)nc(N4CCOCC4)c3s2)CC1 [pictilisib]
# Summary of the method: as §1
# [5] = compound: C[C@H](C1=CC=C(C=C1)C(=O)NC2=C3C=CNC3=NC=C2)N
# Summary of the method: as §1
# duvelisib = compound: C[C@H](Nc1ncnc2nc[nH]c12)c1cc2cccc(Cl)c2c(=O)n1-c1ccccc1 [duvelisib]
# Summary of the method: as §1
# gandotinib = compound: Cc1cc(Nc2cc(CN3CCOCC3)c3nc(C)c(Cc4ccc(Cl)cc4F)n3n2)n[nH]1 [gandotinib]
# Summary of the method: as §1
# doramapimod = compound: Cc1ccc(-n2nc(C(C)(C)C)cc2NC(=O)Nc2ccc(OCCN3CCOCC3)c3ccccc23)cc1 [doramapimod]
# Summary of the method: as §1
# bafetinib = compound: Cc1ccc(NC(=O)c2ccc(CN3CC[C@H](N(C)C)C3)c(C(F)(F)F)c2)cc1Nc1nccc(-c2cncnc2)n1 [bafetinib]
# Summary of the method: as §1
# [6] = compound: Cc1cccc(CC(=O)N2CCc3c2ccc(-c2cn(C)c4ncnc(N)c24)c3F)n1
# Summary of the method: as §1
# tozasertib = compound: Cc1cc(Nc2cc(N3CCN(C)CC3)nc(Sc3ccc(NC(=O)C4CC4)cc3)n2)n[nH]1 [tozasertib]
# Summary of the method: as §1
# crizotinib = compound: C[C@@H](Oc1cc(-c2cnn(C3CCNCC3)c2)cnc1N)c1c(Cl)ccc(F)c1Cl [crizotinib]
# Summary of the method: as §1
# UniProt P49336, sequence (P49336 whole entry, looked up): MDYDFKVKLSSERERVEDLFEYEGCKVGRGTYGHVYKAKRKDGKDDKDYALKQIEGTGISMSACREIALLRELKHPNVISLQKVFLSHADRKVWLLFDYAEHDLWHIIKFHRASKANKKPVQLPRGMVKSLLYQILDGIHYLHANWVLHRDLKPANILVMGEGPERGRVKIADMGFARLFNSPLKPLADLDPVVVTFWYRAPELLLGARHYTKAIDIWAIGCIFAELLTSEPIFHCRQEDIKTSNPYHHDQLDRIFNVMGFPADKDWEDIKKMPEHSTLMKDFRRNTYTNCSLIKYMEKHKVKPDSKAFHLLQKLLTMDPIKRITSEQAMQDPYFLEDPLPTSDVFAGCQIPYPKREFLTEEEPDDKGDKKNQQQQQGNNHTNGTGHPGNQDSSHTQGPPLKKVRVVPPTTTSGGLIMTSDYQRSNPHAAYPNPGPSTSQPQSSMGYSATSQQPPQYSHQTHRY
# UniProt Q96B23, sequence (Q96B23 whole entry, looked up): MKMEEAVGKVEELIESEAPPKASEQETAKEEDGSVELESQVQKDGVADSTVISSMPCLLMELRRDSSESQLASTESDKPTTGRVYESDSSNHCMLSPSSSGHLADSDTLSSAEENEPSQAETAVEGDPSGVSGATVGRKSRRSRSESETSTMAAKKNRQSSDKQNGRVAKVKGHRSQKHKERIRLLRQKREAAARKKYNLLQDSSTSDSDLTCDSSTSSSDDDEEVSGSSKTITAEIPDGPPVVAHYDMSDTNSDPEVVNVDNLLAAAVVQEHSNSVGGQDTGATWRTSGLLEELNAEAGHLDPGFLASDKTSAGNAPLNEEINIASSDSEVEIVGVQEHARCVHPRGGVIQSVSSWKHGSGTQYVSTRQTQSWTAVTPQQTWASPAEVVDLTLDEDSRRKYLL
# UniProt Q9H0Y0, sequence (Q9H0Y0 whole entry, looked up): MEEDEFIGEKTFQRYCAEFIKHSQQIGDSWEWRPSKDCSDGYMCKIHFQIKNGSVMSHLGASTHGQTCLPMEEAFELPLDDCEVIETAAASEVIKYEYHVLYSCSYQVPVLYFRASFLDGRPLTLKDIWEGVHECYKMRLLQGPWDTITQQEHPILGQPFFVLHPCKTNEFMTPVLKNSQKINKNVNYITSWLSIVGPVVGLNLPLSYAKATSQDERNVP
# UniProt O14965, sequence (O14965 whole entry, looked up): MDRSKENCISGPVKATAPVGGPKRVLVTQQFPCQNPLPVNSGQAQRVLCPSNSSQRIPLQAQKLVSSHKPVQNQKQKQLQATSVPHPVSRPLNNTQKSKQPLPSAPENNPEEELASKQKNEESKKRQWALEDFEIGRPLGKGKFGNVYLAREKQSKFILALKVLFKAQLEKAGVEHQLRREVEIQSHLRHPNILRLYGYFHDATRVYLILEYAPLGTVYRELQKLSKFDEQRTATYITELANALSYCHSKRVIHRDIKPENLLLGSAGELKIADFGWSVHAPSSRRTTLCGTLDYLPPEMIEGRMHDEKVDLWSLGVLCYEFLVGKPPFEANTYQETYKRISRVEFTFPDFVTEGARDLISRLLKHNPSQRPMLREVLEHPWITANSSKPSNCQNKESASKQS
# UniProt Q9Y297, sequence (Q9Y297 whole entry, looked up): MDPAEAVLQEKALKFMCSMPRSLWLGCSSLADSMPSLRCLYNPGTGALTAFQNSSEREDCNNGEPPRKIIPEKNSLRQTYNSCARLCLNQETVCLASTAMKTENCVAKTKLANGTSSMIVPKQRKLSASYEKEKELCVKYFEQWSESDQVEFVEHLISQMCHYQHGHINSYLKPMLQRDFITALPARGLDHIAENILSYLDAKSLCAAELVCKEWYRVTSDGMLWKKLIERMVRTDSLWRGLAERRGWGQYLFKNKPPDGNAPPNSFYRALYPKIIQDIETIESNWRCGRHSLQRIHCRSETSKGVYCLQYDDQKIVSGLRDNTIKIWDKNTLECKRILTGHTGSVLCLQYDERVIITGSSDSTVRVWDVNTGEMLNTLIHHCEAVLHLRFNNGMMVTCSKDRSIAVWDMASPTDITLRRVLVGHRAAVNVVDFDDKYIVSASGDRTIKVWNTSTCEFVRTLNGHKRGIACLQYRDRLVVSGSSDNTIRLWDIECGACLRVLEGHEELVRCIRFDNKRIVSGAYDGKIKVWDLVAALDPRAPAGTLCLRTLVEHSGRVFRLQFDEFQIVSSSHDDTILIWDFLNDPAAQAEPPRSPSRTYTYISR
# UniProt Q96NL8, sequence (Q96NL8 whole entry, looked up): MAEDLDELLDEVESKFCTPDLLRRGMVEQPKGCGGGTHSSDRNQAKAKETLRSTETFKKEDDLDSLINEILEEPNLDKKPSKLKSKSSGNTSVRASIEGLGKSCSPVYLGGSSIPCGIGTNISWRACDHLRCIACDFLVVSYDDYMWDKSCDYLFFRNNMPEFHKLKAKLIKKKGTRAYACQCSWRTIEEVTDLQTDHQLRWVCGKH
# UniProt Q7Z4R8, sequence (Q7Z4R8 whole entry, looked up): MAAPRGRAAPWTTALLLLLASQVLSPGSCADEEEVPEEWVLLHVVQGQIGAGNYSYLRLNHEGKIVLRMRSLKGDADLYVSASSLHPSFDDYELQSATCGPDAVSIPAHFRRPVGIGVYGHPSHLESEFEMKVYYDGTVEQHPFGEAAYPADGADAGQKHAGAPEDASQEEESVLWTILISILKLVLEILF
# UniProt Q8NDD1, sequence (Q8NDD1 whole entry, looked up): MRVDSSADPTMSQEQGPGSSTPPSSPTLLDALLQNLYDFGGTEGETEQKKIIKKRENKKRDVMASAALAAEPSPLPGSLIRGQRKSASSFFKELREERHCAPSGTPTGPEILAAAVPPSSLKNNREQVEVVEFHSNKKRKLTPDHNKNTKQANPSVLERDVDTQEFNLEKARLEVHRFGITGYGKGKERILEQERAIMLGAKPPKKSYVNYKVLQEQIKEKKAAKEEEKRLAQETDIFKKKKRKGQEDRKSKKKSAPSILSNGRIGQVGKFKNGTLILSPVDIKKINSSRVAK
# UniProt Q96L58, sequence (Q96L58 whole entry, looked up): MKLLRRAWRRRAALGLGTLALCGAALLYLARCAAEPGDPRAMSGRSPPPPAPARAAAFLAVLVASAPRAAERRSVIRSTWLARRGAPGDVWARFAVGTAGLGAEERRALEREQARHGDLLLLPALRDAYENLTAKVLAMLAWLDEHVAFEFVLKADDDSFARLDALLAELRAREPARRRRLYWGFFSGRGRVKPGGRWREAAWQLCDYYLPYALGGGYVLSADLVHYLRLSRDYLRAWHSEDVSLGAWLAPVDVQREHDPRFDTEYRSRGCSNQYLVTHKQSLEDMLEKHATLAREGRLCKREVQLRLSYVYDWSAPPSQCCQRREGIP
# UniProt O60566, sequence (O60566 whole entry, looked up): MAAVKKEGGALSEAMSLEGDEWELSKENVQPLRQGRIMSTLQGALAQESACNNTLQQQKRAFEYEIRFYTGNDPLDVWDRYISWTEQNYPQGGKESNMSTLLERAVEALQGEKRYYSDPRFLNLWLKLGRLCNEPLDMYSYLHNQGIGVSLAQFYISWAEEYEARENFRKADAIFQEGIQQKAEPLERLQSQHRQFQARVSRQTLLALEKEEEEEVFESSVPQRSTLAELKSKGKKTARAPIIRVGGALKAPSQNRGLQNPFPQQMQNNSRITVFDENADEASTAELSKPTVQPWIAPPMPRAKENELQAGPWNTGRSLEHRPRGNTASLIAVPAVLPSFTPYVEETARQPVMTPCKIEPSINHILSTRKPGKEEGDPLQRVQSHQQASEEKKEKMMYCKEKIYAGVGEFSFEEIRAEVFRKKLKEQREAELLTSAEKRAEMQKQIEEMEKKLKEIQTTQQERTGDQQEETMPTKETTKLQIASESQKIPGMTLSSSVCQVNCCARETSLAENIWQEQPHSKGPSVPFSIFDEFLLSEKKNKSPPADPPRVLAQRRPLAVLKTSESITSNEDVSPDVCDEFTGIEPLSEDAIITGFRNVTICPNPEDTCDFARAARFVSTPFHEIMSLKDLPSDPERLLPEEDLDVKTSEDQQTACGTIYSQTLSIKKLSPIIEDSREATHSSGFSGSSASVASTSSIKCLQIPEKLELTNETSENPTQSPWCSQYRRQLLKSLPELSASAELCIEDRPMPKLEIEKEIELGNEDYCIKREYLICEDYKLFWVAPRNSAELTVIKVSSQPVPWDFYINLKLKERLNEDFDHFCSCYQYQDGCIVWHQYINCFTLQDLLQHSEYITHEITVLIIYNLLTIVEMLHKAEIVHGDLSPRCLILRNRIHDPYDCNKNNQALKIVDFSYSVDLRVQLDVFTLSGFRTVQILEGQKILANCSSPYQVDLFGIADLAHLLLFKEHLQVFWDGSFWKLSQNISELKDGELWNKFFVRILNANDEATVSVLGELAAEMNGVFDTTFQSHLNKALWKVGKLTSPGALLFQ
# UniProt Q96SZ6, sequence (Q96SZ6 whole entry, looked up): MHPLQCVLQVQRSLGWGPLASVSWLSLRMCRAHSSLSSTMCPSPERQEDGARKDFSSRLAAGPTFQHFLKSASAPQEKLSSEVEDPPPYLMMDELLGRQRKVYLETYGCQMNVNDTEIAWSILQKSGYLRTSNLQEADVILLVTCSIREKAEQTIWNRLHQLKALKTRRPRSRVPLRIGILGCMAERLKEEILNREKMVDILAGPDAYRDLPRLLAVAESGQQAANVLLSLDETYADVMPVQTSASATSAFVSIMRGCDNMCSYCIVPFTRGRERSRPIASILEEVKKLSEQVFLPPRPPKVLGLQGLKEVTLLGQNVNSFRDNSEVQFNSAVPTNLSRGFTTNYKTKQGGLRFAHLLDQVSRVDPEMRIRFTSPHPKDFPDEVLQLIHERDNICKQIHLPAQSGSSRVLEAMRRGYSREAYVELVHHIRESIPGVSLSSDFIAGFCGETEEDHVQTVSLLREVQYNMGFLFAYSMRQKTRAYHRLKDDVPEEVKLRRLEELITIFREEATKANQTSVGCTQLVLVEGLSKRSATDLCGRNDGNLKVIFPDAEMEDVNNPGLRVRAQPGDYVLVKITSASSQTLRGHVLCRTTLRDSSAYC
# UniProt A8MTT3, sequence (A8MTT3 whole entry, looked up): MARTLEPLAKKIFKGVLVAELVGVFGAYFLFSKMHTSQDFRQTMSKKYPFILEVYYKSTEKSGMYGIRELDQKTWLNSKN
Target,log2 fold change (alvocidib),log2 fold change (Tubastatin A),log2 fold change [1],log2 fold change (defactinib),log2 fold change [2],log2 fold change (encorafenib),log2 fold change [3],log2 fold change (alisertib),log2 fold change [4],log2 fold change (gefitinib),log2 fold change (lapatinib),log2 fold change (pictilisib),log2 fold change [5],log2 fold change (duvelisib),log2 fold change (gandotinib),log2 fold change (doramapimod),log2 fold change (bafetinib),log2 fold change [6],log2 fold change (tozasertib),log2 fold change (crizotinib)
AURKA (UniProt O14965),-0.006,0.03,0.586,0.425,0.094,-0.068,0.002,0.436,-0.023,-0.101,-0.101,0.112,-0.071,-0.006,1 (active),-0.061,-0.09,-0.062,,
BTRC (UniProt Q9Y297),-0.05,-0.019,-0.049,-0.018,,0.035,0.172,-0.022,0.096,-0.058,0.01,-0.008,0.018,,0.073,,-0.027,0.065,-0.01,
BUB1B isoform 3 (UniProt O60566),-0.032,-0.122,0.018,-0.012,0.018,0.033,0.018,0.002,0.011,-0.005,0.009,-0.038,0.007,0.024,-0.04,0.019,-0.029,0.035,-0.01,-0.059
ATP13A1 (UniProt Q9HD20),0.051,0.036,-0.012,0.028,-0.002,-0.008,-0.067,0.055,0.03,0.011,-0.115,-0.011,0.047,-0.004,-0.073,-0.053,-0.033,0.043,0.068,0.123
CD80 (UniProt P33681),0.071,0,0.014,-0.085,0.11,0.016,-0.082,-0.345,-0.011,-0.001,0.122,,0.395 (active),0.104,-0.086,-0.008,,0.016,0.088,-0.007
C3orf33 (UniProt Q6P1S2),-0.166,0.124,-0.084,0.224,0.115,,,-0.13,-0.111,0.006,0.09,0.059,-0.541,0.101,0.14,-0.025,-0.046,0.263,,-0.051
CDK2 (UniProt P24941),0.304 (active),0.021,0.08,0.196,0.048,0.016,-0.012,-0.01,0.072,-0.012,-0.026,0.028,,-0.026,0.403 (active),0.004,0.042,-0.001,0.008,0
C15orf39 (UniProt Q6ZRI6),-0.04,-0.188,-0.031,,0.089,0.047,0.059,0.036,,-0.067,,-0.04,0.025,-0.049,-0.076,0,0.19,-0.055,0.097,0.043
C1orf131 isoform 5 (UniProt Q8NDD1),-0.118,-0.036,0.03,0.013,0.148,0.127,0.02,0.148,-0.038,0.111,0.065,,-0.16,0.028,0.076,-0.008,,0.177,0.03,-0.006
CDK8 (UniProt P49336),0.384 (active),-0.059,-0.065,-0.101,0.083,,,-0.052,-0.047,0.07,-0.035,-0.033,0.129,-0.075,-0.065,0.322,-0.043,0.119,,-0.032
BCORL1 isoform 3 (UniProt Q5H9F3),-0.328,-0.006,-0.064,-0.213,0.113,0.022,0.021,,,,,,-0.577 (active),0.1,0.238,0.117,,0.475,0.049,-0.162
CBX1 (UniProt P83916),0.078,0.011,0.011,-0.001,0.025,0.01,-0.055,0.012,-0.025,0.059,0.052,-0.006,0.279 (active),0.03,-0.143,-0.034,0.025,-0.138,-0.05,0.023
CDK5RAP1 (UniProt Q96SZ6),0.019,-0.023,-0.06,0.018,-0.024,-0.057,0.029,-0.003,,-0.007,,0.184,0.051,-0.044,0.071,0,0.018,-0.009,0.015,-0.027
ATXN2 (UniProt F8WB05),-0.051,0.23,0.101,-0.063,-0.03,-0.033,0.023,,0.033,,0.06,0.005,0.087,-0.065,-0.028,-0.12,0.045,0.001,0.043,-0.023
C8orf37 (UniProt Q96NL8),-0.146,0.022,-0.035,0.281,-0.099,0.018,-0.011,,0.162,,-0.095,0.006,-0.559 (active),0.046,-0.06,0.043,0.09,0.238,0.006,0.043
ATG10 (UniProt Q9H0Y0),0.106,-0.035,0.01,-0.037,-0.022,0.024,0.025,0.032,,0.04,,-0.051,0.021,0.065,-0.023,-0.014,0.012,0.063,-0.087,-0.008
CEBPZOS (UniProt A8MTT3),-0.063,-0.124,0.015,0.075,-0.055,0.064,0.046,-0.064,-0.099,0.006,-0.001,,-0.352,0.035,-0.044,0.177,,0.203 (active),0.039,-0.025
C9orf72 (UniProt Q96LT7),0.001,0,-0.036,,0.058,0.125,0.259 (active),0.014,0.102,-0.106,0.061,-0.112,-0.075,-0.072,0.035,0.03,-0.043,-0.009,-0.196,0.082
C18orf25 isoform 2 (UniProt Q96B23),0.1,0.106,0.1,0.072,0.043,0.033,-0.084,0.058,0.031,0.034,-0.001,-0.235,-0.017,0.017,0.061,,-0.025,-0.021,0.001,
CDKN1B (UniProt P46527),0.057,0.048,0.035,0.067,-0.045,0.03,-0.043,,0.023,,0.083,-0.043,0.047,-0.06,-0.161,-0.04,-0.106,-0.059,-0.005,0.139
B3GALT6 (UniProt Q96L58),,0.051,-0.025,,0.059,,,,,,,-0.047,,0.045,,0.1,-0.066,,,-0.123
C6orf120 (UniProt Q7Z4R8),0.096,,0.031,,0.066,,,,-0.026,,-0.113,0.032,-0.03,-0.036,-0.037,,0.045,-0.169,,

# — the supplement of paper PMC10849652
